Compound activity from PubChem BioAssay.
esBAF inh – blocks esBAF chromatin remodeling in mouse ES cells | Bmi1-luciferase knock-in reporter, 24 h; 100% = twice the neutral-well signal | reporter increase, % at 12.5 µM | 2% of 350,000 active | AID 602393; in the data active = activation above about 40%;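 note: 0% = median of the plate's neutral control wells and 100% = double that signal; a rise in the Bmi1 reporter signal indicates esBAF inhibition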
MITF TRPM1 HTS – increases MITF-driven TRPM1 promoter luciferase signal; SK-MEL-5 TRPM1-promoter luciferase, 24 h; % of positive control, neutral wells = 0; activation, % at 12.5 µM; 0.75% of 300,000 active; AID 588334;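 active = mean activation of at least 80% with every replicate also reaching 80%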;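 note: 0% = neutral control wells and 100% = parthenolide positive control wells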
HSF1 inh – HSF1 inhibition; NIH3T3-HGL HSE-luciferase, MG132-induced, luminescence 8 h; hits give low values; activity change, negative = inhibition, % at 7.5 µM (by protocol); 0.77% of 300,000 active; AID 2098;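 active = more than half of replicate wells show activity change below -50%, luminescence cut by over half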;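 note: luciferase reports HSF-1 transcriptional activity via heat shock element; 0% = median of DMSO wells and -100% = zero luminescence signal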
Wnt act – activates Wnt/beta-catenin signaling in a reporter cell assay. activation, % at 9.35 µM. activator, plate reader. 1.2% of 300,000 active; in the data active = activation above about 30%, passing the limit was not always enough;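 note: 0% = neutral control wells and 100% = positive control wells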
HSF1 activator – increases HSF-1 driven luciferase reporter signal; AID 504408; NIH3T3-HGL HSF-1 luciferase reporter, MG132, 8 h; 100% = twice DMSO control signal; 1.7% of 300,000 active; activation, % at 9 µM;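 active = mean replicate activation of at least 50% with a set share of replicates each reaching 50%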;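 note: 0% = median of the neutral control wells and 100% = twice that signal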
* = called active by the depositor; ? = inconclusive; nt = no result given. An excerpt weighted towards active compounds, which were near 3.9% of everything screened.

SMILES	esBAF inh	MITF TRPM1 HTS	HSF1 inh	Wnt act	HSF1 activator
COc1ccc(NC(=O)CSc2c3c(nc4cc(Cl)ccc24)CCCC3)cc1OC	nt	-17	74	3	128*
Cc1ccccc1Nc1nc(N)nc(COC(=O)[C@@H](NC(=O)c2ccco2)C(C)C)n1	nt	-2	nt	-2	nt
O=C(/C=C/c1ccco1)NC(=S)Nc1cccc(-c2nc3ccccc3s2)c1	-8	-1	7	-2	10
Nc1ccc(S(=O)(=O)c2ccccc2)nc1	5	nt	-10	1	-1
Cc1ccc(S(=O)(=O)NNC(=O)c2cnn(-c3ccccc3)c2C(F)(F)F)cc1	nt	nt	2	5	-5
CNC[C@H]1OCCCC[C@@H](C)Oc2ccc(NS(=O)(=O)c3ccccc3)cc2C(=O)N([C@H](C)CO)C[C@H]1C	-1	nt	nt	nt	nt
COc1ccc(NC(=O)Nc2ccc3c(c2)[C@@H]2C[C@H](CC(=O)NCCc4ccccc4)O[C@@H](CO)[C@@H]2O3)cc1	6	nt	nt	nt	nt
CO[C@@H](CN(C)Cc1cc(F)ccc1F)[C@H](C)CN(C(=O)Nc1ccc(F)cc1)[C@@H](C)CO	1	nt	nt	nt	nt
CC(C)COC(=O)N(C)c1ccc(C(O)(C(F)(F)F)C(F)(F)F)cc1	45*	26	6	0	13
COc1n[nH]c(C(=O)Nc2nc3ccccc3s2)c1[N+](=O)[O-]	nt	-12	-65*	53*	-69
C[C@H]1CCCCO[C@H](CN(C)C(=O)c2ccccc2)[C@@H](C)CN([C@@H](C)CO)C(=O)c2cc(N(C)C)ccc2O1	5	nt	nt	nt	nt
CC1CCC(C(C)C)C(=O)/C1=C/c1ccc(N)cc1 (stereo unspecified)	59*	112*	4	53*	34
Cc1cc(=O)oc2cc(NC(=O)c3cccc(S(C)(=O)=O)c3)ccc12	?	93*	11	7	21
CCOC(=O)c1c(NC(=O)CSc2nnc(-c3c[nH]c4ccccc34)n2C)sc2c1CCCC2	9	nt	-56*	0	-65
CCOC(=O)NC(=O)/C(C#N)=N\Nc1cccc(OC)c1	nt	7	4	5	-5
Cc1ccc(C)c(OCCC(=O)OCC(=O)N2CCN(S(=O)(=O)c3ccc(Cl)cc3)CC2)c1	6	7	?	0	-1
Nc1ccc(S(=O)(=O)NN=CC=Cc2ccccc2[N+](=O)[O-])cc1	3	-9	nt	-4	nt
C[C@@H]1CN([C@H](C)CO)C(=O)c2cccc(NC(=O)C3CCOCC3)c2O[C@H]1CN(C)CC1CC1	1	nt	nt	nt	nt
Clc1nc2ccccc2cc1-c1nnn(-c2ccccc2Br)n1	41*	47	28	30	32
COc1ncnc2c1oc1ccccc12	60*	23	6	16	38
CCOc1ccc(-c2cc(C(=O)NC3CCCCC3)[nH]n2)c(C)c1	57*	nt	nt	4	nt
CCC(=O)N1CC[C@@H]2[C@@H](CO)Nc3ccc(-c4ccc(OC)cc4)cc3[C@@H]21	-5	nt	nt	nt	nt
COc1ccc(NC(=O)CC2C(=O)N(C)C(=S)N2Cc2ccc3c(c2)OCO3)cc1 (stereo unspecified)	-1	3	-2	35*	10
C[C@@H]1CN([C@H](C)CO)C(=O)c2cc(NC(=O)Nc3ccc(F)cc3)ccc2O[C@H]1CN(C)S(C)(=O)=O	3	nt	nt	nt	nt
CCC1(C)N=C(c2ccc3c(c2)OCO3)CC(c2ccccc2O)N1 (stereo unspecified)	46*	40	21	14	36
SMILES	esBAF inh	MITF TRPM1 HTS	HSF1 inh	Wnt act	HSF1 activator
O=C(Nc1cccc(Cl)c1)c1ccncc1	3	2	4	0	28
O=C(c1cc2cc(F)ccc2[nH]1)N1CCc2ccccc21	63*	54	35	42*	35
O=C(NCCc1ccc(Cl)cc1)c1ccc2nc(N3CCOCC3)sc2c1	2	-3	8	0	24
Clc1ncccc1-c1nnn(-c2ccccc2Br)n1	50*	66	4	17	10
COC(=O)c1ccc(C)c(NC(=O)Cc2ccc([N+](=O)[O-])cc2)c1	nt	nt	0	nt	-23
CC1CCC2(CC1)NC(=O)N(Cc1cccc(C(F)(F)F)c1)C2=O (stereo unspecified)	nt	-6	-3	92*	13
